This note sets out measurements from PubChem BioAssay (Tox21).

A number with no mark means an inactive call. Activity calls are given as the source filed them. Calls come from the whole dose curve; as a rule, active = well fitted curve in the direction sought with a large enough effect in the repeat runs; inconclusive = weak or mixed curves; inactive = flat fitted curve, though single readings scatter.
% is set by controls: 0 for no effect and ±100 for the full control effect.

The assay in a line: qHTS assay to test for compound auto fluorescence at 590 nm (red) in HepG2 cells (AID 720674). The note with it: HepG2 autofluorescence, red 540/590 nm, 1 h; series mostly up to 91.3 µM; fluorescence, relative to Rose Bengal: at the top concentration. The text has this:
U.S. Tox21 Program National Center for Advancing Translational Sciences [NCATS] NIH Chemical Genomics Center [NCGC] U.S. Environmental Protection Agency [EPA] National Institutes of Environmental Health Sciences [NIEHS] National Toxicology Program [NTP] U.S. Food and Drug Administration [FDA] Tox21 Assay Overview: Compound auto fluorescence often interferes with screening of the compound library against various biological targets and signaling pathways. Some of these compounds may have fluorophoric properties. Such properties may interfere with the assay outputs resulting in false positives and/or negatives. To decrease such complications and ensure the compound activities are relevant in terms of biological response, the Tox21 10K compound library was screened for auto fluorescence. From the fluorophores used as reporter signals in our screening assays, the auto fluorescence equivalencies of compounds against three fluorophores have been evaluated: Triamterene, Fluorescein and Rose Bengal sodium for blue, green and red fluorescence, respectively. The fluorescence intensities were measured using Excitation/Emission wavelengths at 405/460nm, 485/535nm and 540/590nm for blue, green and red labels, respectively. This assay includes the red fluorescence data.
Tox21 Assay Protocol Summary: 2,000 HepG2 cells in 5 uL of culture medium (MEM containing 10% FBS) per well were dispensed into black wall/clear bottom 1536-well plates using a Multidrop Combi Dispenser (ThermoFisher Scientific, Waltham, MA). The assay plates were incubated overnight at 37 C to allow cell attachment to the well bottom, followed by the transfer of 23 nL compound or DMSO vehicle by a pintool work station (Kalypsys , San Diego, CA). After the assay plates were incubated for 1 hr at 37 C and 5% CO2, fluorescence intensities in the assay plates were measured by an Envision (PerkinElmer, Shelton, CT) plate reader using three labels for measuring blue, green and red fluorescence at […] 460, 535 and 590 nm respectively.
For orientation: Quantitative high-throughput screening tests each substance at several concentrations.
`CCCCCCCC/C=C\CCCCCCCCCCCC(=O)O`: the “fluorescence, relative to Rose Bengal” value was -0.0082% [at 95.7 µM].
On the same count and under the same terms, to `CCCCCCCC/C=C\CCCCCCCCO` belongs 0.129%; to `O=C1c2ccccc2C(=O)c2c(O)c(O)cc(O)c21`, 5.3%; to `O=C(Nc1cccc2c(=O)cc(-c3nn[nH]n3)oc12)c1ccc(OCCCCc2ccccc2)cc1`, -0.206% [at 46 µM].
On the same count and under the same terms, to `Cc1[nH]cnc1CN1CCc2c(c3ccccc3n2C)C1=O` belongs -0.76% [at 46 µM].
Consider `CCCCCC[C@@H](O)C/C=C\CCCCCCCC(=O)O`, for which the call was inactive.
In the case of `C=C/C(C)=C/C/C=C(\C)CCC=C(C)C`, the “fluorescence, relative to Rose Bengal” value was -0.0987%.
In the case of `CCn1cc(C(=O)O)c(=O)c2cc(F)c(N3CCNCC3)cc21`, the compound was called inactive.
For `NC1[C@H]2CN(c3nc4c(cc3F)c(=O)c(C(=O)O)cn4-c3ccc(F)cc3F)C[C@@H]12` (stereo not given in full), the “fluorescence, relative to Rose Bengal” value is 0.232% [at 46 µM].
As to `CCCCCCCCCCCCCCN(CCO)CCO`, the “fluorescence, relative to Rose Bengal” value was -0.56%.
Turning to `CO/N=C(/C(=O)N[C@@H]1C(=O)N2C(C(=O)O)=C(COC(N)=O)CS[C@H]12)c1ccco1`, the compound was called inactive.
`COc1ccccc1NC(=O)c1cc2ccccc2cc1O`: the “fluorescence, relative to Rose Bengal” value was -0.245%.
On the same count and under the same terms, to `C=C(C)CCCC(C)CCO` (stereo not given) belongs -0.0198%; to `CC(=O)OCC[N+](C)(C)C`, -0.224% [at 46 µM].
Regarding `O=[N+]([O-])c1ccc(O/N=C/c2cc(Br)c(O)c(Br)c2)c([N+](=O)[O-])c1`, the “fluorescence, relative to Rose Bengal” value is 0.0889%.
On the same count and under the same terms, next, `COc1ccccc1Oc1c(NS(=O)(=O)c2ccc(C(C)(C)C)cc2)nc(-c2ncccn2)nc1OCCO`: 0.691% [at 46 µM]; `CC(=O)c1ccc([N+](=O)[O-])cc1`: -0.489%.
The same measure, in the same setting: to `CCOC(=O)/C=C/C(=O)OCC` belongs 0.116%.
Same read-out and setting: to `O[C@@H]1CO[C@H]2[C@@H]1OC[C@@H]2O` belongs -0.421% [at 46 µM].
`O=C(O)CCC(=O)C(=O)O`: the compound was called inactive.
On to `CCOc1ccccc1O[C@H](c1ccccc1)[C@H]1CNCCO1`, for which the “fluorescence, relative to Rose Bengal” value is 0.123% [at 46 µM].
Still for that read-out and setting: next, `CC(C)(c1ccccc1)c1ccccc1`: 0.0449%; `CC1=C(Br)C(=O)C(Br)=C/C1=C(/c1ccccc1S(=O)(=O)O)c1cc(Br)c(O)c(Br)c1C`: 0.0144%; `COc1cc(C(=O)NCCCCCC(=O)O)cc(OC)c1OC`: 0.517% [at 46 µM].
Still for that read-out and setting: next, `CCC1CO1` (stereo not given): -0.101%; `O=C=Nc1ccc(Cl)c(Cl)c1`: 0.214%; `CC(CO)CO`: -0.387% [at 95.7 µM].
In the case of `O=C(CCc1ccc(O)cc1)c1c(O)cc(O)cc1O`, the “fluorescence, relative to Rose Bengal” value was -0.0101% [at 95.7 µM].
Still for that read-out and setting: next, `CC(C)=CCC1C(=O)N(c2ccccc2)N(c2ccccc2)C1=O`: -0.517% [at 46 µM].
For `CCC(=O)OC`, the “fluorescence, relative to Rose Bengal” value is 0.131%.
With `COc1cc(N)c(Cl)cc1C(=O)NC1CCN(CCCOc2ccc(F)cc2)CC1OC` (stereo not given), the fluorescence, relative to Rose Bengal is 0.956% [at 18.6 µM].
The same measure, in the same setting: to `CCOC(=O)[C@H](CCc1ccccc1)N[C@@H](C)C(=O)N(CC(=O)O)C1Cc2ccccc2C1` belongs 0.212% [at 46 µM]; to `CCCCCCNC(=O)n1cc(F)c(=O)[nH]c1=O`, -0.0216% [at 46 µM]; to `COc1cc(C(=O)NC2CCN(C)CC2)ccc1Nc1ncc2c(n1)N(C1CCCC1)CC(F)(F)C(=O)N2C`, -0.0754%.
On the same count and under the same terms, to `O=[N+]([O-])c1ccc(Nc2ccc(Nc3ccccc3)c(S(=O)(=O)O)c2)c([N+](=O)[O-])c1` belongs 0.0124%; to `OCCN1CCN(CCCN2c3ccccc3Sc3ccc(Cl)cc32)CC1`, 0.837% [at 18.6 µM]; to `Cc1ccc(Cl)c(Nc2ccccc2C(=O)O)c1Cl`, -0.0924% [at 46 µM].
On the same count and under the same terms, next, `C=C1c2cccc(O)c2C(O)=C2C(=O)[C@]3(O)C(O)=C(C(N)=O)C(=O)[C@@H](N(C)C)[C@@H]3[C@@H](O)[C@H]12`: -0.284% [at 18.6 µM].
Turning to `O=c1[nH]c2ccc(Cl)cc2o1`, the “fluorescence, relative to Rose Bengal” value is 0.0183%.
With `C/C=C\C/C=C/CCCCCCCCOC(C)=O`, the “fluorescence, relative to Rose Bengal” value is -0.336%.
